Reference: the supplement of paper PMC8007513
Where a name gives a salt, the structure may show the parent alone. ± gives the standard error. Screen size: about 1,300 compounds; about 130 (10%) showed an effect of 50% or more. Only a selection was taken, and strong results are over-represented in it overall.

Tested on: Trichoderma virens ATCC 9645
Assay: growth yield (OD600) with compound + IPBC relative to untreated control; higher = less growth inhibition
Conditions: compound concentration: 100 uM, IPBC concentration: 200 ng/ml
Method in brief: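 For each 96-well plate, 100 μl aliquots were prepared with Trichoderma virens ATCC 9645 spores suspended at 15,000 spores ml^−1 in potato dextrose broth. The spores had been harvested from potato dextrose agar plates after 7 days. Library compounds were present at 100 μM final, some wells also receiving a biocide at 200 ng ml^−1, and plates were grown at 30 °C with OD600 read on a BioTek EL800 at 40 h and 72 h. Reported growth, relative to the control lacking both agents, is the mean of duplicate screens.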

| Compound | growth yield (40 h) | growth yield (72 h) |
| --- | --- | --- |
| CC(=O)OCC1=C(C(=O)O)N2C(=O)[C@@H](NC(=O)Cc3cccs3)[C@H]2SC1 [Cephalothin sodium salt] + CCCCNC(=O)OCC#CI [3-iodo-2-propynyl butylcarbamate (IPBC)] | 91.7 ± 8.4% | 90.9 ± 7.9% |
| COc1cccc(C2(O)CCCCC2CN(C)C)c1 (configuration not stated) [Tramadol hydrochloride] + CCCCNC(=O)OCC#CI [3-iodo-2-propynyl butylcarbamate (IPBC)] | 87.5 ± 2.1% | 90.51 ± 0.73% |
| O=C(O)CCC(=O)c1ccc(-c2ccccc2)cc1 [Fenbufen] + CCCCNC(=O)OCC#CI [3-iodo-2-propynyl butylcarbamate (IPBC)] | 71.5 ± 2.9% | 92.2 ± 1.8% |
| C[C@@H]1C[C@H]2[C@@H]3C[C@H](F)C4=CC(=O)C=C[C@]4(C)[C@@]3(F)[C@@H](O)C[C@]2(C)[C@@]1(O)C(=O)COC(=O)C(C)(C)C [Flumethasone pivalate] + CCCCNC(=O)OCC#CI [3-iodo-2-propynyl butylcarbamate (IPBC)] | 90.9 ± 2.5% | 90.3 ± 2% |
| O=C1[C@H]2CCCC[C@H]2C(=O)N1CCCCN1CCN(c2nsc3ccccc23)CC1 [Perospirone] + CCCCNC(=O)OCC#CI [3-iodo-2-propynyl butylcarbamate (IPBC)] | 79.4 ± 0.95% | 88.41 ± 0.32% |
| CN(CCCN1c2ccccc2CCc2ccccc21)CC(=O)c1ccc(Cl)cc1 [Lofepramine] + CCCCNC(=O)OCC#CI [3-iodo-2-propynyl butylcarbamate (IPBC)] | 78.31 ± 0.48% | 91.7 ± 1.3% |
| COCCCOc1cc(C[C@@H](C[C@H](N)[C@@H](O)C[C@H](C(=O)NCC(C)(C)C(N)=O)C(C)C)C(C)C)ccc1OC [Aliskiren hemifumarate] + CCCCNC(=O)OCC#CI [3-iodo-2-propynyl butylcarbamate (IPBC)] | 93.4 ± 5.1% | 99.1 ± 1.1% |
| COc1c(N2C[C@@H]3CCCN[C@@H]3C2)c(F)cc2c(=O)c(C(=O)O)cn(C3CC3)c12 [Moxifloxacin] + CCCCNC(=O)OCC#CI [3-iodo-2-propynyl butylcarbamate (IPBC)] | 109 ± 2.7% | 105 ± 3.5% |
| N=C(N)NC(=O)Cc1c(Cl)cccc1Cl [Guanfacine hydrochloride] + CCCCNC(=O)OCC#CI [3-iodo-2-propynyl butylcarbamate (IPBC)] | 79.9 ± 4.3% | 90.7 ± 3.7% |
| C[C@]12C=CC(=O)C=C1CC[C@H]1[C@@H]3C[C@@H](O)[C@](O)(C(=O)CO)[C@@]3(C)C[C@H](O)[C@@]12F [Triamcinolone] + CCCCNC(=O)OCC#CI [3-iodo-2-propynyl butylcarbamate (IPBC)] | 98.3 ± 3% | 97.5 ± 1.9% |
| CN1C[C@H](C(=O)N[C@]2(C)O[C@@]3(O)[C@@H]4CCCN4C(=O)[C@H](Cc4ccccc4)N3C2=O)C[C@@H]2c3cccc4[nH]cc(c34)C[C@H]21 [Dihydroergotamine tartrate] + CCCCNC(=O)OCC#CI [3-iodo-2-propynyl butylcarbamate (IPBC)] | 105 ± 5.2% | 107 ± 2.3% |
| CCN[C@H]1CN(CCCOC)S(=O)(=O)c2sc(S(N)(=O)=O)cc21 [Brinzolamide] + CCCCNC(=O)OCC#CI [3-iodo-2-propynyl butylcarbamate (IPBC)] | 76.1 ± 0.79% | 86.31 ± 0.32% |
| CCC[C@@H]1C[C@@H](C(=O)N[C@@H]([C@H]2O[C@H](SC)[C@H](O)[C@@H](O)[C@H]2O)[C@@H](C)O)N(C)C1 [Lincomycin hydrochloride] + CCCCNC(=O)OCC#CI [3-iodo-2-propynyl butylcarbamate (IPBC)] | 85.8 ± 3.5% | 94.6 ± 2.3% |
| Nc1cc(N2CCCCC2)nc(N)[n+]1[O-] [Minoxidil] + CCCCNC(=O)OCC#CI [3-iodo-2-propynyl butylcarbamate (IPBC)] | 90.1 ± 2.1% | 93.5 ± 1.7% |
| COCC1=C(C(=O)OC(C)OC(=O)OC(C)C)N2C(=O)[C@@H](NC(=O)/C(=N\OC)c3csc(N)n3)[C@H]2SC1 (some centres not stated) [Cefpodoxime proxetil] + CCCCNC(=O)OCC#CI [3-iodo-2-propynyl butylcarbamate (IPBC)] | 121 ± 3.5% | 113.6 ± 0.94% |
| CN1C[C@H](CNC(=O)OCc2ccccc2)C[C@@H]2c3cccc4c3c(cn4C)C[C@H]21 [Metergoline] + CCCCNC(=O)OCC#CI [3-iodo-2-propynyl butylcarbamate (IPBC)] | 45.4 ± 15% | 112 ± 9.5% |
| O=C1c2ccccc2S(=O)(=O)N1CCCCN1CCN(c2ncccn2)CC1 [Ipsapirone] + CCCCNC(=O)OCC#CI [3-iodo-2-propynyl butylcarbamate (IPBC)] | 87.4 ± 4.8% | 90.7 ± 1.8% |
| CCCCc1cc2ccccc2c(OCCN(C)C)n1 [Dimethisoquin hydrochloride] + CCCCNC(=O)OCC#CI [3-iodo-2-propynyl butylcarbamate (IPBC)] | 52.1 ± 0.64% | 82.64 ± 0.42% |

| Compound | growth yield (40 h) | growth yield (72 h) |
| --- | --- | --- |
| CC(N/C(=N\C#N)Nc1ccncc1)C(C)(C)C (configuration not stated) [Pinacidil] + CCCCNC(=O)OCC#CI [3-iodo-2-propynyl butylcarbamate (IPBC)] | 97.7 ± 5.9% | 102 ± 2.9% |
| CO[C@]12C[C@@H](COC(=O)c3cncc(Br)c3)CN(C)[C@@H]1Cc1cn(C)c3cccc2c13 [Nicergoline] + CCCCNC(=O)OCC#CI [3-iodo-2-propynyl butylcarbamate (IPBC)] | 74.2 ± 8.4% | 93 ± 5.3% |
| CC(C)c1nc(CN(C)C(=O)N[C@H](C(=O)N[C@@H](Cc2ccccc2)C[C@H](O)[C@H](Cc2ccccc2)NC(=O)OCc2cncs2)C(C)C)cs1 [Ritonavir] + CCCCNC(=O)OCC#CI [3-iodo-2-propynyl butylcarbamate (IPBC)] | 119 ± 1.6% | 119 ± 1.5% |
| CC(=O)OC[C@H]1O[C@@H]([S-])[C@H](OC(C)=O)[C@@H](OC(C)=O)[C@@H]1OC(C)=O.CCP(CC)CC.[Au+] [Auranofin] + CCCCNC(=O)OCC#CI [3-iodo-2-propynyl butylcarbamate (IPBC)] | 23.2 ± 1.3% | 29.7 ± 2.4% |
| CN1CCN(C(=O)OC2c3nccnc3C(=O)N2c2ccc(Cl)cn2)CC1 (configuration not stated) [Zopiclone] + CCCCNC(=O)OCC#CI [3-iodo-2-propynyl butylcarbamate (IPBC)] | 91.8 ± 2.5% | 93 ± 1.4% |
| Cc1ncc([N+](=O)[O-])n1CC(C)O (configuration not stated) [Secnidazole] + CCCCNC(=O)OCC#CI [3-iodo-2-propynyl butylcarbamate (IPBC)] | 95.9 ± 13% | 94.5 ± 9.8% |
| CC(CN1c2ccccc2Sc2ccccc21)N(C)C (configuration not stated) [Promethazine hydrochloride] + CCCCNC(=O)OCC#CI [3-iodo-2-propynyl butylcarbamate (IPBC)] | 78.2 ± 1.9% | 94.3 ± 4.1% |
| CC[C@H](C)C(=O)O[C@H]1C[C@@H](C)C=C2C=C[C@H](C)[C@H](CC[C@@H]3C[C@@H](O)CC(=O)O3)[C@H]21 [Lovastatin] + CCCCNC(=O)OCC#CI [3-iodo-2-propynyl butylcarbamate (IPBC)] | 104 ± 4% | 103 ± 1.6% |
| CCSc1ccc2c(c1)N(CCCN1CCN(C)CC1)c1ccccc1S2 [Thiethylperazine dimalate] + CCCCNC(=O)OCC#CI [3-iodo-2-propynyl butylcarbamate (IPBC)] | 4.45 ± 0.32% | 3.25 ± 0.1% |
| C[C@]12CC[C@H](O)C[C@H]1CC[C@@H]1[C@@H]2C[C@@H](O)[C@]2(C)[C@@H](C3=CC(=O)OC3)CC[C@]12O [Digoxigenin] + CCCCNC(=O)OCC#CI [3-iodo-2-propynyl butylcarbamate (IPBC)] | 86.6 ± 2.7% | 90.72 ± 0.32% |
| COC(=O)[C@@H]1[C@H]2C[C@H]3c4[nH]c5ccccc5c4CCN3C[C@@H]2CC[C@@H]1O [Yohimbine hydrochloride] + CCCCNC(=O)OCC#CI [3-iodo-2-propynyl butylcarbamate (IPBC)] | 82.4 ± 1.1% | 89.25 ± 0.73% |
| CCCCCC[C@H]1C(=O)O[C@H](C)[C@H](NC(=O)c2cccc(NC=O)c2O)C(=O)O[C@@H](C)[C@@H]1OC(=O)CC(C)C [Antimycin A] + CCCCNC(=O)OCC#CI [3-iodo-2-propynyl butylcarbamate (IPBC)] | 17.6 ± 1.1% | 42.9 ± 2.4% |
| COc1ccc(-c2cc(=S)ss2)cc1 [Anethole-trithione] + CCCCNC(=O)OCC#CI [3-iodo-2-propynyl butylcarbamate (IPBC)] | 77 ± 1.8% | 74.9% |
| CCN(CC)C(C)CN1c2ccccc2Sc2ccccc21 (configuration not stated) [Ethopropazine hydrochloride] + CCCCNC(=O)OCC#CI [3-iodo-2-propynyl butylcarbamate (IPBC)] | 72.4 ± 3.8% | 89.2 ± 1.6% |
| Nc1nc2[nH]cc(CCc3ccc(C(=O)N[C@@H](CCC(=O)O)C(=O)O)cc3)c2c(=O)[nH]1 [Pemetrexed disodium] + CCCCNC(=O)OCC#CI [3-iodo-2-propynyl butylcarbamate (IPBC)] | 94.8 ± 7.2% | 94 ± 4% |
| CCC(Cc1c(I)cc(I)c(N)c1I)C(=O)O (configuration not stated) [Iopanoic acid] + CCCCNC(=O)OCC#CI [3-iodo-2-propynyl butylcarbamate (IPBC)] | 70.2 ± 2.5% | 88.3 ± 4.4% |
| Cc1ccc(N(CC2=NCCN2)c2cccc(O)c2)cc1 [Phentolamine hydrochloride] + CCCCNC(=O)OCC#CI [3-iodo-2-propynyl butylcarbamate (IPBC)] | 86.25 ± 0.79% | 97.64 ± 0.73% |
| CO[C@H]1/C=C/O[C@@]2(C)Oc3c(C)c(O)c4c(c3C2=O)C2=NC3(CCN(CC(C)C)CC3)NC2=C(NC(=O)/C(C)=C\C=C\[C@H](C)[C@H](O)[C@@H](C)[C@@H](O)[C@@H](C)[C@H](OC(C)=O)[C@@H]1C)C4=O [Rifabutin] + CCCCNC(=O)OCC#CI [3-iodo-2-propynyl butylcarbamate (IPBC)] | 99.4% | 97.1 ± 8.4% |
